Test results as given in PubChem BioAssay (NCATS).
Records with an inconclusive call do not appear. Unmarked numbers belong to inactive results. Activity calls are given as the source filed them. Calls come from the whole dose curve.

Test: Primary qHTS for Vero E6 cytotoxicity: counterscreen for inhibitors of SARS-S pseudo-typed particle cell entry (AID 1479150)
Conditions: cell viability; series mostly up to 57.1 µM; activity change, negative = cytotoxicity: at the top concentration
% is set by controls: 0 for no effect and ±100 for the full control effect.

| SMILES | outcome | activity change, negative = cytotoxicity [%] |
| --- | --- | --- |
| CC(C)(C)NCC(O)COc1ccccc1OCC1CCCO1 (configuration not stated) | inactive | – |
| O=C(O)C(S)C(S)C(=O)O (configuration not stated) | – | 1.14 |
| CS(=O)(=O)c1ccc([C@@H](O)[C@@H](CO)NC(=O)C(Cl)Cl)cc1 | inactive | – |
| COc1ccnc(CS(=O)c2nc3ccc(OC(F)F)cc3[nH]2)c1OC (configuration not stated) | – | 1.23 |
| COc1ccc(C(=O)c2ccccc2)c(O)c1 | inactive | – |
| O=C1c2c(O)cccc2Cc2cccc(O)c21 | inactive | – |
| NCC(=O)CCC(=O)O | inactive | – |
| Nc1nc(=O)n([C@@H]2CS[C@H](CO)O2)cc1F | inactive | – |
| O=C(O)c1cccnc1 | – | -5.02 |
| CO[C@@]1(NC(=O)CSCC#N)C(=O)N2C(C(=O)O)=C(CSc3nnnn3C)CS[C@@H]21 | inactive | – |
| CCCCOCCOC(=O)c1cccnc1 | – | -16.7 |
| CC(CC(C#N)(c1ccccc1)C(C)C)N(C)C (configuration not stated) | – | 4.94 |
| C[C@H](CS)C(=O)N1CCC[C@H]1C(=O)O | inactive | – |
| Cc1cc2c(cc1CC(=O)c1sccc1S(=O)(=O)Nc1onc(C)c1Cl)OCO2 | – | 0.973 |
| Cc1cc(C)c(NC(=O)CN(CC(=O)O)CC(=O)O)c(C)c1Br | inactive | – |
| CCN(CC)CCNC(=O)c1cc(S(C)(=O)=O)ccc1OC | – | 3.96 |
| CC(=O)Nc1ccc(OC(=O)c2ccccc2OC(C)=O)cc1 | inactive | – |
| CCOC(=O)/C=C(C)/C=C/C=C(C)/C=C/c1c(C)cc(OC)c(C)c1C | inactive | – |
| CCC1(C)CC(=O)NC1=O (configuration not stated) | – | -9.24 |
| NNC(=O)c1ccncc1 | – | -10.6 |
| CCO/C([O-])=N/c1c[n+](N2CCOCC2)no1 | – | -1.05 |
| CCOC(=O)c1ccc(O)cc1 | – | 0.198 |
